# From PubChem BioAssay
# EWS-Fli inh: EWS/Fli-driven NR0B1 reporter inhibitors, primary screen, A673 cells, NR0B1 luciferase, luminescence, MLPCN library; viability-normalised; inhibition, % at 12.6 µM; 350,000 tested, 0.67% active; AID 651661, 2012;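 active = mean inhibition of at least 50% after viability correction, with every replicate also passing that limit; inconclusive = mean reaches 50% but only one of two replicates passes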;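 note: firefly luciferase signal divided by Alamar Blue viability fluorescence both relative to DMSO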
# LGR2 antag: inhibitors of bursicon-induced LGR2 CRE-luciferase signal, primary screen, cell-based, HEK293, CRE-luciferase reporter, bursicon stimulation | Drosophila bursicon receptor LGR2 (rickets) | bursicon-stimulated, 4 h | 380,000 tested, 0.35% active | inhibition, % at 9.99 µM;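 active = drop in luminescence signal, shown as inhibition above about 50% in the replicate tests, limit read from the data, passing the limit was not always enough; inconclusive = probably only some replicates passing the limit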;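 note: agonist challenge used bursicon conditioned medium at about half maximal strength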
# PGC1a acetyl inh: inhibitors of PGC1a acetylation signal, primary screen, cell-based, U2OS, AlphaScreen, inhibitor mode | AlphaScreen anti-acetyl-lysine; with virally co-expressed GCN5 acetyltransferase | inhibition, % at 15.6 µM | 350,000 tested, 0.17% active | AID 651687, 2012;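 active = every replicate shows inhibition of at least 40%; inconclusive = mean inhibition at least 40% but some replicate below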;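 note: 0% = neutral control wells and 100% = positive control wells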
# SIRT5 block: SIRT5 desuccinylase inhibitors, primary screen, biochemical, fluorescence imaging, single point, set 5; Purified SirT5, succinyl-peptide AMC, trypsin-coupled fluorescence; inhibition, % at 15 µM; 330,000 tested, 1.1% active; in the data active = inhibition above about 15%; inconclusive = no clear call, values can overlap the other calls
# Target sequence (Q9NXA8 whole entry, looked up): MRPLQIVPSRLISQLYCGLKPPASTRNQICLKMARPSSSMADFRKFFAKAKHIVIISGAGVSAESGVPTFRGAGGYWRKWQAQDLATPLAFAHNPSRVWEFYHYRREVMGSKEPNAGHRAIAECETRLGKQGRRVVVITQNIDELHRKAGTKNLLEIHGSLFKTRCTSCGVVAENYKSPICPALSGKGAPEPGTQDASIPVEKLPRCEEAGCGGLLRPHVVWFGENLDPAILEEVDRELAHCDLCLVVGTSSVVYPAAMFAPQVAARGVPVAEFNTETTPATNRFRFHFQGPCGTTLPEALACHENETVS
# Ecoli rRNA inh: reduced GFP signal of wild-type E. coli, primary screen, bacterial rRNA inhibitor project, GFP/RFP fluorescence, OD600, single point; AID 720706, 2013; 350,000 tested, 1.6% active; E. coli WT GFP vs humanized-ribosome RFP mutants, 24 h; stronger effect = lower value; DMSO median 0, no signal -100; GFP signal change (wild-type ribosome), % (no concentration beside the values);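 active = significant combined selectivity score with lowered wild-type GFP, culture density cut under 30%, mutant RFP and density less affected; inactive = any of these conditions unmet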
# PAX8 inh HTS: inhibitors of PAX8-driven TPO luciferase reporter, primary screen, RMG-I cells, single concentration; 360,000 tested, 1.2% active; inhibition, % at 12.6 µM; SteadyGlo, 24 h; AID 652154, 2013;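 active = mean replicate inhibition at least 60% with every replicate also reaching 60%; inconclusive = only one of the two criteria is met; inactive = mean below 60% and not all replicates reaching 60%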;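 note: luciferase light reporting Pax8 driven TPO promoter activity; plate controls were median of neutral control wells for no effect and mitoxantrone controls for full effect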
# * hit, by the source's call; u = inconclusive; x = not tested or not shown; ! = not active in a repeat. Hits are enriched below; roughly 3.4% of the tested compounds scored in any of these assays.
SMILES,EWS-Fli inh,LGR2 antag,PGC1a acetyl inh,SIRT5 block,Ecoli rRNA inh,PAX8 inh HTS
COc1cccc(OC)c1OCCCCc1c(C)n[nH]c1C,8.4,4.7,x,3.3,-23.9*,-7.5
CC(=O)Nc1ccccc1OCc1nnc(-c2ccc(Cl)cc2)o1,-23.9,-39.8,8.5,-0.6,-23.1,-21.2
CC(C)NC(=O)Nc1ccc2c(c1)C(=O)N(C)C[C@@H](C)[C@@H](CN(C)C(=O)NC(C)C)O2,x,x,x,x,1.2,x
O=C(Cn1ncc(Cl)c(Cl)c1=O)N1CCOCC1,48.4,100.2*,-20.7,-3.4,16.6,26.3
CN(C)c1ccc2c(c1)[C@H]1C[C@H](CC(=O)NCc3ccc(Oc4ccccc4)cc3)O[C@H](CO)[C@H]1O2,39.6,1.5,-8.7,20.5*,-5.4,51.5
O=C(CN1C(=O)NC2(CCCc3ccccc32)C1=O)c1ccc(Br)cc1 (centres undefined),4.7,7.0,x,-2.8,-36.1*,11.2
C[C@@H]1CN([C@@H](C)CO)C(=O)c2cc(NC(=O)CCN3CCOCC3)ccc2O[C@H]1CN(C)S(=O)(=O)c1ccccc1,-1.1,-13.0,7.4,-0.2,3.1,-0.7
CCC(=O)Nc1ccc2c(c1)C(=O)N(C)C[C@@H](OC)[C@H](C)CN(CC1CCCCC1)[C@@H](C)CO2,-5.7,-0.9,-17.8,21.5*,-4.6,x
COc1cc(C(=O)Nc2nc(-c3cccs3)cs2)cc(OC)c1OC,-56.8,59.2*,-16.3,-2.5,-29.9*,x
COc1cccc(S(=O)(=O)N2CC3(CCN(C)CC3)c3c([nH]c4cc(OC)ccc34)[C@@H]2CO)c1,1.1,-6.5,-0.2,2.4,-1.5,-8.1
Cc1cc(C(=O)CCl)c(C)n1CCc1ccccc1,75.2*,7.6,x,-0.5,10.6,31.6
O=C(C[C@@H]1C=C[C@H](NC(=O)c2cccnc2)[C@H](CO)O1)NCCN1CCCCC1,x,22.8,2.2,x,4.4,x
COC(=O)[C@@]1(Sc2ccc(C)cc2)CC(=O)N[C@@H]1c1ccc(C(F)(F)F)cc1,-3.5,16.1,x,x,-3.4,16.9
Cc1cccc(Cn2c(Cc3ccccc3)nc3ccccc32)c1,11.1,-2.5,-12.0,x,-27.6,68.7*
CO[C@H]1CN(C)C(=O)c2cc(NC(=O)NC(C)C)ccc2OC[C@@H](C)N(Cc2ccc(-c3ccccn3)cc2)C[C@@H]1C,11.1,10.4,-0.9,7.4,-3.0,x
COCCNC(=O)C[C@H]1CC[C@@H]2[C@@H](COc3ccc(NC(=O)Nc4ccccc4)cc3C(=O)N2C)O1,2.1,5.9,3.8,-6.5,x,-3.9
CCCN(C)C[C@@H]1OCCCC[C@@H](C)Oc2ccc(NS(=O)(=O)c3cn(C)cn3)cc2C(=O)N([C@@H](C)CO)C[C@@H]1C,2.8,-14.5,0.0,-1.1,2.7,-9.0
O=S(=O)(N[C@@H]1CC[C@@H](CCn2cc(-c3ccccc3F)nn2)O[C@H]1CO)c1ccc(F)cc1,4.7,-4.9,-16.2,0.3,-1.9,-22.2
O=C1/C(=C/c2ccc(C(=O)O)cc2)CCC/C1=C\c1ccc(C(=O)O)cc1,x,19.5,2.0,x,x,3.4
COc1ccc(NC(=O)Cc2c(C)n(C(=O)c3ccc(Cl)cc3)c3ccc(OC)cc23)cc1,x,5.1,x,x,x,5.2
COc1ccccc1CCNC(=O)Nc1cccc([N+](=O)[O-])c1,-16.5,-0.1,5.9,-3.7,-20.4*,-15.0
COc1ccc(/C=C/C(=O)NC(=S)Nc2cc([N+](=O)[O-])ccc2O)cc1OC,5.9,8.4,x,12.6,-17.0*,23.4
Fc1cccc(CN2C[C@@H]3N[C@H](C2)C3c2ccc(-c3ccccc3)cc2)c1 (some centres undefined),-7.0,-30.0,96.9*!,2.5,-55.2,89.0*!
CCCN1[C@@H]2c3ccc(/C=C/c4ccccc4)c(=O)n3C[C@@H]2[C@@H](CO)[C@@H]1C(=O)N1CCOCC1,5.4,-0.9,10.2,-13.6,1.7,68.9*
O=C(Nc1ccc(F)cc1)N1CC(=O)N2[C@H](CO)[C@@H](c3ccc(-c4ccccc4)cc3)[C@@H]2C1,60.4*,-10.4,4.6,2.8,-38.3,-7.5
SMILES,EWS-Fli inh,LGR2 antag,PGC1a acetyl inh,SIRT5 block,Ecoli rRNA inh,PAX8 inh HTS
CC(C)CC#Cc1ccc2c(c1)O[C@@H](CN(C)Cc1ccc3c(c1)OCO3)[C@@H](C)CN([C@H](C)CO)S2(=O)=O,25.0,x,-22.9,x,-2.4,x
CCOC(=O)N1CCC(N2Cc3cccc(C(=O)Nc4ccccc4OC)c3C2=O)CC1,5.6,13.7,-6.5,-5.9,-21.1*,23.5
Cc1ccc(S(=O)(=O)Nc2ccc3c(c2)C(=O)N([C@@H](C)CO)C[C@H](C)[C@@H](CN(C)Cc2ccc(Cl)c(Cl)c2)OCCCC[C@@H](C)O3)cc1,12.3,-0.2,-3.9,14.5,4.7,103.2*
CC(C)(C)OC(=O)N(CCc1ccccc1)Cc1ccc(OCc2cccc(NC(=O)C3CC3)c2)cc1,-6.9,6.2,x,18.3*,8.7,6.0
COCCNC(=S)N1CCN(c2nc(-c3ccc(F)cc3)cs2)CC1,4.1,-6.7,-1.3,-3.1,-18.4,13.8
COCCNC(=S)N1CCN(c2nc3ccccc3s2)CC1,-13.0,-10.7,x,-4.8,-26.3*,-34.1
COc1ccc(CNc2ccc([N+](=O)[O-])cc2C)cc1,-12.3,-30.2,3.7,-0.7,-23.6*,-17.9
COc1cc(CN2CC3(CN(C(=O)NC(C)C)C3)c3c(n(C)c4cc(OC)ccc34)[C@@H]2CO)cc(OC)c1,8.4,-0.6,x,x,-3.1,x
COc1ccc(CC2C(=O)NC(C)C(=O)N(C)C3Cc4ccc(cc4)Oc4cc(ccc4O)CC(C(=O)NC(C)C(=O)NC(C)C(=O)N2C)N(C)C3=O)cc1 (centres undefined),66.4*,103.3*,69.5*,1.3,11.5,110.0*
c1ccc(CCc2nn3c(Cn4cnc5ccccc54)nnc3s2)cc1,6.2,12.4,x,-2.2,-24.1*,x
Cc1n[nH]c(C)c1Sc1ccccc1N=Cc1cc(Cl)cc([N+](=O)[O-])c1O,x,x,1.6,x,x,x
COc1ccc(OC)c(-c2csc(NC(=O)Cc3ccccc3)n2)c1,-29.4,-13.9,x,1.6,-49.3,-27.5
O=C(CN1C(=O)NC2(CCCc3ccccc32)C1=O)NC1CCCCC1 (centres undefined),-3.5,0.5,5.6,15.8*,5.0,-9.8
O=C(Nc1ccccc1)Nc1ccc2c(c1)[C@H]1C[C@H](CC(=O)N3CCOCC3)O[C@@H](CO)[C@H]1O2,-8.7,-8.1,-0.5,x,4.0,-1.6
